# Source: PubChem BioAssay (NCATS)
# Inconclusive results are not listed. Entries that show only a call come without a potency. A number with no mark means an inactive call. Calls of active or inactive are those of the source. Calls follow the shape of the dose curve; as a rule, active = well fitted curve in the direction sought with a large enough effect; inconclusive = small, poorly fitted or top-dose-only effect, or another doubt; inactive = no such curve, though single readings can be large; an effect the other way counts as inactive or inconclusive. Where a SMILES comes first, the peptide text is derived from it. [ ]: non-standard residue; d: D form. PhLac = O=C(O)[CH](O)Cc1ccccc1; NMeV = CN[CH](C(=O)O)C(C)C
# What was measured:
# [1] = Primary qHTS for inhibitors of nuclear receptor binding SET domain protein 2 (NSD2) in an isogenic RCH-ACV NSD2 p.E1099K mutant (9B) (AID 1645876)
# [2] = Primary qHTS for inhibitors of nuclear receptor binding SET domain protein 2 (NSD2) in an RCH-ACV wild type WT cells (2C) (AID 1645877)
# Also: nearly all actives have a fitted effect of over 70% in size.
# Potency is read from the fitted curve at half-maximal effect.
smiles,measurement,setting,value
C[C@@H]1O[C@@H](O[C@@H]2[C@@H](O)[C@H](O[C@@H]3[C@@H](O)[C@@H](O)[C@H](O[C@H]4[C@H](OC(=O)[C@]56CCC(C)(C)C[C@H]5C5=CCC7[C@@]8(C)C[C@H](O)[C@H](O[C@@H]9O[C@H](C(=O)O)[C@@H](O)[C@H](O)[C@H]9O)[C@@](C)(CO)C8[C@H](O)C[C@@]7(C)[C@]5(C)CC6)OC[C@H](O)[C@@H]4O)O[C@H]3C)OC[C@H]2O)[C@H](O)[C@H](O)[C@H]1O (stereo partly drawn),"activity change, negative = viability loss",[1],-7.76% [at 9.23 µM]
same,"activity change, negative = cell killing",[2],-21.5% [at 9.23 µM]
O=C(/C=C/c1ccc(O)cc1)OC[C@]12O[C@H]1[C@@H](O)[C@@H]1C=CO[C@@H](O[C@@H]3O[C@H](CO)[C@@H](O)[C@H](O)[C@H]3O)[C@@H]12,Potency,[1],inactive
same,Potency,[2],inactive
CC1(C)C(O)CCC2(C)C1C(O)C=C1COC(=O)C12O (stereo not drawn),Potency,[1],inactive
same,Potency,[2],inactive
C=C1CCC[C@]2(C)C[C@]3(O)OC(=O)C(C)=C3C[C@@H]12,Potency,[1],inactive
same,Potency,[2],inactive
C[C@]12CCC[C@](C)(C(=O)O)C1CCC13C=C(CO)C(CCC12)C3 (stereo partly drawn),Potency,[1],inactive
same,Potency,[2],inactive
C=C(C(=O)O)C1CCC(C)C2CCC(=O)OC2(C)C1 (stereo not drawn),Potency,[1],inactive
same,Potency,[2],inactive
CC1C/C=C/C=C\CCCCC(O)C/C=C/C(=O)O1 (stereo not drawn),Potency,[1],inactive
same,Potency,[2],inactive
C=CCc1ccc(O[C@@H]2O[C@H](CO[C@@H]3O[C@H](CO)[C@@H](O)[C@H](O)[C@H]3O)[C@@H](O)[C@H](O)[C@H]2O)c(O)c1,Potency,[1],inactive
same,Potency,[2],inactive
CC1CCC2(C(=O)OC3OC(COC4OC(CO)C(O)C(O)C4O)C(O)C(O)C3O)CCC3(C)C(=CCC4C5(C)CCC(O)C(C)(C(=O)O)C5CCC43C)C2C1(C)O (stereo not drawn),"activity change, negative = viability loss",[1],1.95% [at 9.23 µM]
same,"activity change, negative = cell killing",[2],2.11% [at 9.23 µM]
O=C(O)Cc1nn(Cc2nc3cc(C(F)(F)F)ccc3s2)c(=O)c2nccnc12,Potency,[1],inactive
same,Potency,[2],inactive
C=CC(C)(O)CC/C=C(\C)C(=O)OC1CC2(C(=O)O)CCC3(C)C(=CCC4C5(C)CCC(OC6OC(COC7OCC(O)C(O)C7O)C(O)C(OC7OCC(O)C(O)C7O)C6OC6OC(CO)C(O)C(O)C6OC6OCC(O)C(O)C6O)C(C)(C)C5CCC43C)C2CC1(C)C (stereo not drawn),"activity change, negative = viability loss",[1],-9.57% [at 9.23 µM]
same,"activity change, negative = cell killing",[2],-5.78% [at 9.23 µM]
COc1ccc2c3c1O[C@H]1C[C@@H](O)C=C[C@@]31CCN(C)C2,Potency,[1],inactive
same,Potency,[2],inactive
CC(CCC1(O)OC2CC3C4CCC5CC(O[C@@H]6O[C@H](CO)[C@@H](O)[C@H](O)[C@H]6O[C@@H]6OC[C@@H](O)[C@H](O)[C@H]6O)C(O)CC5(C)C4CCC3(C)C2C1C)CO[C@@H]1O[C@H](CO)[C@@H](O)[C@H](O)[C@H]1O (stereo partly drawn),outcome,[1],inactive [at 9.23 µM]
same,outcome,[2],inactive [at 9.23 µM]
Nc1ccn([C@@H]2C(F)=C(CO)[C@@H](O)[C@H]2O)c(=O)n1,Potency,[1],372 nM (active)
same,Potency,[2],332 nM (active)
COc1cc(C(=O)OC[C@H]2O[C@H](O[C@@]3(CO)O[C@@H](CO)[C@H](O)[C@H]3O)[C@H](O)[C@@H](O)[C@@H]2O)ccc1O,Potency,[1],inactive
same,Potency,[2],inactive
C[C@@H](OC(=O)/C=C/c1ccc(O)cc1)C1=C[C@]2(C=C[C@@H]3C(C(=O)O)=CO[C@@H](O[C@@H]4O[C@H](CO[C@@H]5O[C@H](CO)[C@@H](O)[C@H](O)[C@H]5O)[C@@H](O)[C@H](O)[C@H]4O)[C@@H]32)OC1=O,Potency,[1],inactive
same,Potency,[2],inactive
CNC(=O)[C@H]1O[C@@H](n2cnc3c(NCc4ccc(N)c(I)c4)ncnc32)[C@H](O)[C@@H]1O,"activity change, negative = viability loss",[1],-0.539% [at 9.23 µM]
same,"activity change, negative = cell killing",[2],2.39% [at 9.23 µM]
CC(=O)O[C@H]1[C@H](Oc2ccccc2COC(=O)C2(O)C=CCCC2=O)O[C@H](CO)[C@@H](O)[C@@H]1O (stereo partly drawn),Potency,[1],8930 nM (active)
same,Potency,[2],7090 nM (active)
CC(C)=CCC[C@](C)(O[C@@H]1O[C@H](CO[C@@H]2OC[C@@H](O)[C@H](O)[C@H]2O)[C@@H](O)[C@H](O)[C@H]1O)[C@H]1CC[C@]2(C)[C@@H]1[C@H](O)C[C@@H]1[C@@]3(C)CC[C@H](O[C@@H]4O[C@H](CO)[C@@H](O)[C@H](O)[C@H]4O[C@@H]4O[C@H](CO)[C@@H](O)[C@H](O)[C@H]4O)C(C)(C)[C@@H]3CC[C@]12C,Potency,[1],inactive
same,Potency,[2],inactive
CC1CCC(=O)CC(O)C(O)CC(=O)O1 (stereo not drawn),Potency,[1],inactive
same,Potency,[2],inactive
CC(=O)OC1C(O)C(C)=C(CCC(C)CC(=O)O)C2(C)CCCC(C)(C)C12 (stereo not drawn),Potency,[1],inactive
same,Potency,[2],inactive
CCOC(=O)c1ccnc(CNCC(=O)N(CC)CCN(C)C)c1,Potency,[1],inactive
same,Potency,[2],inactive
CC(=O)O[C@@H]1C[C@]2(C)[C@@]3(CCC4[C@@]5(C)CC[C@H](O[C@@H]6O[C@H](C(=O)O)[C@@H](O)[C@H](O[C@@H]7O[C@H](CO)[C@H](O)[C@H](O)[C@H]7O[C@@H]7O[C@@H](C)[C@H](O)[C@@H](O)[C@H]7O[C@@H]7OC[C@](O)(CO)[C@H]7O)[C@H]6O[C@@H]6O[C@H](CO)[C@H](O)[C@H](O)[C@H]6O)C(C)(C)C5CC[C@]42C)O[C@@H](O)[C@]12C3CC(C)(C)[C@@H](OC(=O)/C=C/c1ccc(O)c(O)c1)[C@@H]2OC(=O)/C=C/c1ccccc1 (stereo partly drawn),"activity change, negative = viability loss",[1],-5.24% [at 9.23 µM]
same,"activity change, negative = cell killing",[2],-4.25% [at 9.23 µM]
O=C(NN1CCCCC1)c1nn(-c2ccc(Cl)cc2Cl)c(-c2ccc(C#Cc3ccc(C(F)(F)F)cc3)s2)c1CNS(=O)(=O)N1CCCC1,Potency,[1],inactive
same,Potency,[2],inactive
COc1cc(CC(COC2OC(CO)C(O)C(O)C2O)c2cc(/C=C/CO)cc(OC)c2O)ccc1O (stereo not drawn),Potency,[1],inactive
same,Potency,[2],inactive
COc1cc(/C=C/C(=O)OC(C)(C)C(OC2OC(CO)C(O)C(O)C2O)C(=O)OCc2ccc(OC3OC(CO)C(O)C(O)C3O)cc2)ccc1O (stereo not drawn),Potency,[1],inactive
same,Potency,[2],inactive
CCC(C)(O)C(O)C(=O)OCc1ccc(O[C@@H]2O[C@H](CO)[C@@H](O)[C@H](O)[C@H]2O)c(OC)c1 (stereo partly drawn),Potency,[1],inactive
same,Potency,[2],inactive
COC(=O)C1C(c2ccc(O)cc2)C(C(=O)OC)C1c1ccc(O)cc1 (stereo not drawn),Potency,[1],inactive
same,Potency,[2],inactive
COc1ccc(C[C@H](N)C(=O)N[C@H]2[C@@H](O)[C@H](n3cnc4c(N(C)C)ncnc43)O[C@@H]2CO)cc1,Potency,[1],409 nM (active)
same,Potency,[2],258 nM (active)
CC(C)C(C(=O)N1CCCC1C(=O)O)N(C)C(=O)C(O)Cc1ccccc1 (stereo not drawn) (H-[PhLac]-[NMeV]-Pro-OH; configuration not given here),Potency,[1],inactive
same,Potency,[2],inactive
C=C1C2(CCC(=O)OC2(C)C)CC(OC(=O)/C(C)=C/C)C2(C)C13OC14C(=O)OC(C)(C(=O)C12C(=O)OC4C)C3OC(C)=O (stereo not drawn),Potency,[1],inactive
same,Potency,[2],inactive
CC1=CC(=O)C[C@H]2[C@@H]1CC[C@@H](C)[C@]21CO[C@H](c2ccoc2)C1=O,Potency,[1],inactive
same,Potency,[2],inactive
CC1(C(=O)O)CCCC2(C)C1CCC13CC(CCC21)C1(CO)OC31 (stereo not drawn),Potency,[1],inactive
same,Potency,[2],inactive
C=C1CCC2C(OC(=O)C2(O)COC(C)=O)C2C(=C)C(O)CC12 (stereo not drawn),Potency,[1],inactive
same,Potency,[2],inactive
C=C1CCC(OC(C)=O)C2(C)CC3(O)OC(=O)C(C)=C3CC12 (stereo not drawn),Potency,[1],inactive
same,Potency,[2],inactive
C[C@@H]1O[C@@H](O[C@H]2[C@H](O)[C@@H](C(=O)O)O[C@@H](O[C@H]3CC[C@@]4(C)C(CC[C@]5(C)C4CC=C4C6CC(C)(C)CC[C@]6(C(=O)O)CC[C@]45C)C3(C)C)[C@@H]2O[C@@H]2O[C@H](CO)[C@@H](O)[C@H](O)[C@H]2O)[C@H](O)[C@H](O)[C@H]1O (stereo partly drawn),"activity change, negative = viability loss",[1],-6.46% [at 9.23 µM]
same,"activity change, negative = cell killing",[2],-4.73% [at 9.23 µM]
C[C@]12CC[C@@H]3c4ccc(O[C@@H]5O[C@H](C(=O)O)[C@@H](O)[C@H](O)[C@H]5O)cc4CC[C@H]3[C@@H]1CCC2=O,Potency,[1],inactive
same,Potency,[2],inactive
COC(=O)c1ccc(O[C@@H]2O[C@H](CO)[C@@H](O)[C@H](O)[C@H]2O)c(OC)c1,Potency,[1],inactive
same,Potency,[2],inactive
CC(C)=CCc1ccc(Oc2c(O)cc(C)cc2CO)c(C(=O)O)c1O,Potency,[1],inactive
same,Potency,[2],inactive
C[C@@H]1C(=O)O[C@H]2CC34[C@H]5C[C@@H](C(C)(C)C)C36[C@@H](OC(=O)[C@@H]6O)O[C@@]4(C(=O)O5)[C@]21O (stereo partly drawn),Potency,[1],inactive
same,Potency,[2],inactive
CC[C@H]1OC(=O)[C@H](C)[C@@H](O[C@H]2C[C@@](C)(OC)[C@@H](O)[C@H](C)O2)[C@H](C)[C@@H](O[C@@H]2O[C@H](C)C[C@H](N(C)C)[C@H]2O)[C@@](C)(O)C[C@@H](C)[C@@H]2N[C@@H](COCCOC)OC([C@H]2C)[C@]1(C)O,Potency,[1],inactive
same,Potency,[2],inactive
Cc1nnc(C(C)C)n1C1CC2CCC(C1)N2CCC(NC(=O)C1CCC(F)(F)CC1)c1ccccc1 (stereo not drawn),Potency,[1],inactive
same,Potency,[2],inactive
CCOC(=O)[C@H](CCc1ccccc1)N[C@@H](C)C(=O)N1C2CCCCC2C[C@H]1C(=O)O (stereo partly drawn),Potency,[1],inactive
same,Potency,[2],inactive
O=C1Nc2ccc(O)cc2O[C@H]1O[C@@H]1O[C@H](CO)[C@@H](O)[C@H](O)[C@H]1O,Potency,[1],inactive
same,Potency,[2],inactive
COC(=O)c1cc(CN2CCN(C(=N)N)CC2)cc(C(=O)N2CCN(C(=O)c3ccc(C(=N)N)cc3)CC2)c1,Potency,[1],inactive
same,Potency,[2],inactive
COc1ccccc1CC(C(=O)O)N(C)C(=O)c1ccccc1 (stereo not drawn),Potency,[1],inactive
same,Potency,[2],inactive
COc1cc(C[C@H]2COC(=O)[C@@H]2Cc2ccc(O)c(OC)c2)ccc1O,Potency,[1],inactive
same,Potency,[2],inactive
N#CCc1ccc(O)cc1O[C@@H]1O[C@H](CO)[C@@H](O)[C@H](O)[C@H]1O,Potency,[1],inactive
same,Potency,[2],inactive
CN1CC[C@@H](NC(=O)Nc2ccc(C#N)cc2)C[C@@H]1c1nc2ccccc2[nH]1,Potency,[1],inactive
same,Potency,[2],inactive
